In PubChem BioAssay AID504447 (The Scripps Research Institute Molecular Screening Center, 2011):
Entries with a potency or affinity are not part of this list.

Target: Peroxisome proliferator-activated receptor gamma (Homo sapiens) (UniProt P37231)
Test: PPARg transcriptional activation, reporter cells – cell-based, luminescence, assay provider, dose response (AID 504447)
Conditions: luciferase luminescence, partial agonism; series mostly up to 5 µM; fold change activation: at the top concentration; call rule not given here

Sequence of Peroxisome proliferator-activated receptor gamma (Homo sapiens) (P37231 whole entry, looked up): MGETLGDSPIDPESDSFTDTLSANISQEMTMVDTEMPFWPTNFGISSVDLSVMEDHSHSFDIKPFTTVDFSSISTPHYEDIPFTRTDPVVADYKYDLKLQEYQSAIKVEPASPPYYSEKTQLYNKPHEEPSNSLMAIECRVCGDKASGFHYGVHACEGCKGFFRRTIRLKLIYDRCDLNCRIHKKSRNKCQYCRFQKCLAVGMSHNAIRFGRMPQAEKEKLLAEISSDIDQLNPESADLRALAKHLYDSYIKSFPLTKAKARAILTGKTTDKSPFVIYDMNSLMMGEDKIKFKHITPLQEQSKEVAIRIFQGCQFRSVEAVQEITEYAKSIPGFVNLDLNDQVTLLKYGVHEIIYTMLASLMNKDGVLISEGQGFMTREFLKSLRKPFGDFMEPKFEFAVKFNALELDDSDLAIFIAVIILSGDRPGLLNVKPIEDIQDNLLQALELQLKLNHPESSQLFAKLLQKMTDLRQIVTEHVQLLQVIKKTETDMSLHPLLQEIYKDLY

Fold change activation, inactive:
CN(CCNC(=O)C1CCCN(c2ncnc3c2nc2n3CCCCC2)C1)Cc1ccccc1 (stereo not drawn) 0.92 fold
O=C1CC(N2CCN(Cc3ccc4c(c3)OCO4)CC2)C(=O)N1Cc1ccc(N2CCCC2=O)cc1 (stereo not drawn) 1.06 fold
O=C(COc1coc(CN2CCc3ccccc3C2)cc1=O)Nc1ccc(F)cc1F 1.06 fold
Cc1ccc2nc(N3C(=O)C(O)=C(C(=O)c4ccco4)C3c3cccc(O)c3)sc2c1 (stereo not drawn) 1.17 fold
CC(Oc1ccc2c(c1)oc(=O)c1ccccc12)C(=O)NC(Cc1c[nH]c2ccc(O)cc12)C(=O)O (stereo not drawn) 0.99 fold
CCOc1cccc(/C(O)=C2/C(=O)C(=O)N(CCN3CCOCC3)C2c2ccncc2)c1 (stereo not drawn) 1.06 fold
CCOc1cc(C2C(C(=O)OC)=CN(Cc3ccc(Cl)cc3)C=C2C(=O)OC)ccc1O 1.06 fold
COc1ccc(CN(Cc2ccccn2)C(=O)CN2C(=O)C(C)Oc3ccccc32)cc1 (stereo not drawn) 1.05 fold
COc1cc(C2/C(=C(/O)c3ccc(F)cc3)C(=O)C(=O)N2CCCC(=O)O)ccc1O (stereo not drawn) 0.97 fold
O=C(O)COc1ccccc1/C=C1\SC(=S)N(NC(=O)c2ccccc2O)C1=O 1.01 fold
COc1ccc(CNC(=O)Cn2c(=O)n(CCC(=O)N3CCCCC3)c(=O)c3sccc32)cc1 1.15 fold
O=C(c1cccc(N2C(=O)C3C4C=CC(C4)C3C2=O)c1)N1CCN(c2ccccc2Cl)CC1 (stereo not drawn) 0.9 fold
COc1ccc(C=NNS(=O)(=O)c2ccc(F)cc2)cc1COc1cc(F)ccc1[N+](=O)[O-] 1.08 fold
CC(C)OC(=O)CCN1C(=O)/C(=C/c2ccccc2)SC1=S 0.94 fold
Cc1cccc(NC(=O)CN2C(=O)/C(=C3\SC(=S)N(CC4CCCO4)C3=O)c3ccccc32)c1 (stereo not drawn) 1.07 fold
O=C(Nc1c(C(=O)Nc2ccc3c(c2)OCCO3)cnn1-c1ccccc1Cl)c1ccco1 1.34 fold
COCCn1cnc2c1c(=O)n(Cc1cc(C(C)=O)ccc1OC)c(=O)n2Cc1ccccc1 1.14 fold
Cc1cc(N2C(=O)C(O)=C(C(=O)c3cccs3)C2c2cccc(Br)c2)no1 (stereo not drawn) 1.07 fold
O=C(c1nc2ccccn2c1CN1CCCC(O)C1)N1CCN(C2CCCCC2)CC1 (stereo not drawn) 1.15 fold
Cc1ccc2cc(CN(Cc3ccccc3)Cc3nnnn3C3CCCC3)c(=O)[nH]c2c1 0.99 fold
O=C1C(=O)N(CCCn2ccnc2)C(c2ccc(Cl)cc2)/C1=C(\O)c1ccc2c(c1)OCCO2 (stereo not drawn) 1.01 fold
CCOc1cccc(/C(O)=C2/C(=O)C(=O)N(Cc3ccco3)C2c2ccncc2)c1 (stereo not drawn) 0.91 fold
O=C(CSc1nc(=O)n(CCCN2CCOCC2)c2c1CCC2)Nc1cccc(F)c1 1.04 fold
